Data on three compounds can be found in PubChem BioAssay (EPA / NIEHS).

Activity calls are given as the source filed them. The calls were made as follows: active = hit-call score of the fitted dose curve at least 0.9, where 1 is the maximum; inactive = score below 0.9.

Read-out in assay [1]: C-C motif chemokine 2 (Homo sapiens) (UniProt P13500)
In words: BSK_KF3CT_MCP1: BioMAP Diversity Plus: KF3CT Assay for Monocyte Chemoattractant Protein 1 (MCP1/CCL2) Biomarker Activity (AID 2283073). Particulars: primary human keratinocytes with fibroblasts; actives raise or lower the signal. The procedure, abridged: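 KF3CT skin co-culture (keratinocytes/foreskin fibroblasts), 24 h post-dose; MCP-1 by ELISA; gain/loss of signal fit bidirectionally vs DMSO baseline.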

Read-out in assay [2]: Matrix Metallopeptidase 9 (MMP9), MMP9 (gene 4318)
In words: BSK_KF3CT_MMP9: BioMAP Diversity Plus: KF3CT Assay for Matrix Metallopeptidase 9 (MMP9) Biomarker Activity (AID 2283074). The following applies: primary human keratinocytes with fibroblasts; actives raise or lower the signal. The procedure, abridged: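 Human keratinocyte and foreskin fibroblast co-culture exposed to chemicals for 24 h; MMP9 biomarker measured by ELISA, bidirectional fitting relative to DMSO; cytotoxicity tracked by SRB total protein staining in parallel cultures.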

Read-out in assay [3]: urokinase plasminogen activator (uPA), PLAU (gene 5328)
Briefly: BSK_KF3CT_uPA: BioMAP Diversity Plus: KF3CT Assay for urokinase plasminogen activator (uPA) Biomarker Activity (AID 2283075). Particulars: primary human keratinocytes with fibroblasts; actives raise or lower the signal. The procedure, abridged:
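Primary human keratinocyte/foreskin fibroblast co-culture exposed to chemical; uPA measured by ELISA at 24 h. Bidirectional fit versus DMSO, with parallel SRB total-protein staining for cytotoxicity.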

Read-out in assay [4]: CD40, CD40 (gene 958)
In words: BSK_LPS_CD40: BioMAP Diversity Plus: LPS Assay for CD40 Biomarker Activity (AID 2283076). The following applies: primary human HUVEC with PBMC; actives raise or lower the signal. The essentials: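 ELISA readout of CD40 in HUVEC/PBMC co-culture (BSK_LPS system), 24 h post-dosing; bidirectional curve fit, DMSO baseline; parallel SRB total-protein staining for cytotoxicity.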

Read-out in assay [5]: E-selectin (Homo sapiens) (UniProt P16581)
Briefly: BSK_LPS_Eselectin: BioMAP Diversity Plus: LPS Assay for Eselectin Biomarker Activity (AID 2283077). Particulars: primary human HUVEC with PBMC; actives raise or lower the signal. The essentials:
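ELISA readout of E-selectin, 24 h post-dose, HUVEC + PBMC co-culture (LPS system). Gain or loss of signal vs DMSO baseline, bidirectional fit.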

Read-out in assay [6]: Interleukin-8 (IL8), CXCL8 (gene 3576)
Briefly: BSK_LPS_IL8: BioMAP Diversity Plus: LPS Assay for Interleukin-8 (IL8) Biomarker Activity (AID 2283078). The following applies: primary human HUVEC with PBMC; actives raise or lower the signal. The procedure, abridged:
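HUVEC + PBMC co-culture, LPS-activated; test chemicals dosed, IL-8 read by ELISA at 24 h. Bidirectional curve fit vs DMSO baseline (gain or loss of signal).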

The nature of assay [7]: BSK_LPS_SRB: Viability Assessment in the BioMAP Diversity Plus: LPS Assay (AID 2283079).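 Also: total protein by sulforhodamine B absorbance as a cytotoxicity measure; measured one day after compound addition; fitted in both directions against DMSO so loss or gain of signal counts.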 The following applies: primary human HUVEC with PBMC. The essentials:
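HUVEC + PBMC co-culture, LPS-stimulated; compound 24 h. 10% TCA fix, 0.1% SRB stain, A560. Bidirectional fit vs DMSO.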

Read-out in assay [8]: Interleukin-1 alpha (IL1a), IL1A (gene 3552)
In words: BSK_LPS_IL1a: BioMAP Diversity Plus: LPS Assay for Interleukin-1 alpha (IL1a) Biomarker Activity (AID 2283080). The following applies: primary human HUVEC with PBMC; actives raise or lower the signal. The essentials:
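HUVEC/PBMC co-culture, LPS system; 24 h after dosing; IL-1a by ELISA; gain or loss of signal fitted bidirectionally vs DMSO baseline.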

Read-out in assay [9]: Monocyte Chemoattractant Protein-1 (MCP1), CCL2 (gene 6347)
Briefly: BSK_LPS_MCP1: BioMAP Diversity Plus: LPS Assay for Monocyte Chemoattractant Protein-1 (MCP1) Biomarker Activity (AID 2283081). The following applies: primary human HUVEC with PBMC; actives raise or lower the signal. The essentials:
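ELISA read-out of MCP-1 after 24 h chemical dosing of a human umbilical vein endothelial cell/peripheral blood mononuclear cell co-culture stimulated with LPS. Gain or loss of signal fitted relative to DMSO controls.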

Assay [10] in a line: BSK_LPS_PGE2: BioMAP Diversity Plus: LPS Assay for Prostaglandin E2 (PGE2) Biomarker Activity (AID 2283082). The following applies: primary human HUVEC with PBMC; actives raise or lower the signal. The procedure, abridged:
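Endpoint derived from bidirectional curve fitting versus DMSO of ELISA-measured PGE2 in LPS-stimulated human primary vascular co-culture (HUVEC with PBMC) harvested at 24 h.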

Read-out in assay [11]: Macrophage colony-stimulating factor (MCSF), CSF1 (gene 1435)
Briefly: BSK_LPS_MCSF: BioMAP Diversity Plus: LPS Assay for Macrophage colony-stimulating factor (MCSF) Biomarker Activity (AID 2283083). Particulars: primary human HUVEC with PBMC; actives raise or lower the signal. The procedure, abridged:
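HUVEC + PBMC co-culture (human primary), 24 h post-dose; M-CSF by ELISA; gain/loss of signal fitted bidirectionally vs DMSO baseline.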

Read-out in assay [12]: Tissue Factor, F3 (gene 2152)
Briefly: BSK_LPS_TissueFactor: BioMAP Diversity Plus: LPS Assay for Tissue Factor Biomarker Activity (AID 2283084). Particulars: primary human HUVEC with PBMC; actives raise or lower the signal. The procedure, abridged:
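HUVEC/PBMC co-culture, LPS-activated; CD142 ELISA read 24 h post-dose; bidirectional curve fit vs DMSO negative control.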

Read-out in assay [13]: Tumor necrosis factor (Homo sapiens) (UniProt P01375)
Briefly: BSK_LPS_TNFa: BioMAP Diversity Plus: LPS Assay for Tumour Necrosis Factor alpha (TNFa) Biomarker Activity (AID 2283085). Particulars: primary human HUVEC with PBMC; actives raise or lower the signal. The procedure, abridged:
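Primary human vascular co-culture of HUVEC and PBMC; TNFa ELISA 24 h after treatment, analysed as increase or decrease relative to DMSO control.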

Read-out in assay [14]: Vascular cell adhesion molecule 1 (VCAM1), VCAM1 (gene 7412)
In words: BSK_LPS_VCAM1: BioMAP Diversity Plus: LPS Assay for Vascular cell adhesion molecule 1 (VCAM1) Biomarker Activity (AID 2283086). Particulars: primary human HUVEC with PBMC; actives raise or lower the signal. The essentials: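 Primary human vascular co-culture (umbilical vein endothelium plus PBMC) stimulated with LPS received chemical; 24 h later VCAM-1 was read by ELISA. Overt cytotoxicity was assessed by sulforhodamine B staining of parallel cultures at the same time point.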

Read-out in a further assay: CD38, CD38 (gene 952)
Briefly: BSK_SAg_CD38: BioMAP Diversity Plus: SAg Assay for CD38 Biomarker Activity (AID 2283087). The following applies: primary human HUVEC with PBMC; actives raise or lower the signal. The procedure, abridged: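 Fluorescence ELISA of cell-surface CD38 served as the read-out, with either increase or decrease fitted against DMSO controls. Cells were a human umbilical vein endothelium plus PBMC co-culture under SEB/TSST-1 stimulation, measured 24 h after dosing.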

Read-out in assay [15]: CD40, CD40 (gene 958)
Briefly: BSK_SAg_CD40: BioMAP Diversity Plus: SAg Assay for CD40 Biomarker Activity (AID 2283088). Particulars: primary human HUVEC with PBMC; actives raise or lower the signal. The essentials:
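HUVEC/PBMC co-culture, 24 h post-dose; CD40 by ELISA, fluorescence intensity; bidirectional fit vs DMSO negative control.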

Read-out in another assay: CD69, CD69 (gene 969)
Briefly: BSK_SAg_CD69: BioMAP Diversity Plus: SAg Assay for CD69 Biomarker Activity (AID 2283089). The following applies: primary human HUVEC with PBMC; actives raise or lower the signal. The procedure, abridged: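 ELISA, fluorescence read-out: CD69 on human umbilical vein endothelial cell + PBMC co-culture, 24 h post-dosing. Gain or loss of signal fitted bidirectionally against DMSO baseline.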

Read-out in assay [16]: Monocyte Chemoattractant Protein-1 (MCP1), CCL2 (gene 6347)
In words: BSK_SAg_MCP1: BioMAP Diversity Plus: SAg Assay for Monocyte Chemoattractant Protein-1 (MCP1) Biomarker Activity (AID 2283090). Particulars: primary human HUVEC with PBMC; actives raise or lower the signal. The procedure, abridged: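 MCP-1 levels in the endothelial–PBMC SAg co-culture were quantified by ELISA at 24 h post-dosing; both increases and decreases versus DMSO scored. Cytotoxicity monitored by SRB total protein in parallel cultures.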

Read-out in assay [17]: E-selectin (Homo sapiens) (UniProt P16581)
Briefly: BSK_SAg_Eselectin: BioMAP Diversity Plus: SAg Assay for Eselectin Biomarker Activity (AID 2283091). Particulars: primary human HUVEC with PBMC; actives raise or lower the signal. The procedure, abridged:
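E-selectin ELISA readout at 24 h post-dosing in human umbilical vein endothelial cell/PBMC co-culture; gain or loss of signal fitted relative to DMSO baseline.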

Read-out in assay [18]: Monokine induced gamma interferon (MIG), CXCL9 (gene 4283)
In words: BSK_SAg_MIG: BioMAP Diversity Plus: SAg Assay for Monokine induced gamma interferon (MIG) Biomarker Activity (AID 2283092). The following applies: primary human HUVEC with PBMC; actives raise or lower the signal. The essentials:
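ELISA readout of MIG/CXCL9; primary human umbilical vein endothelial cells co-cultured with peripheral blood mononuclear cells; 24 h post-dose; gain/loss fit vs DMSO baseline.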

E-selectin (Homo sapiens), sequence (P16581 whole entry, looked up): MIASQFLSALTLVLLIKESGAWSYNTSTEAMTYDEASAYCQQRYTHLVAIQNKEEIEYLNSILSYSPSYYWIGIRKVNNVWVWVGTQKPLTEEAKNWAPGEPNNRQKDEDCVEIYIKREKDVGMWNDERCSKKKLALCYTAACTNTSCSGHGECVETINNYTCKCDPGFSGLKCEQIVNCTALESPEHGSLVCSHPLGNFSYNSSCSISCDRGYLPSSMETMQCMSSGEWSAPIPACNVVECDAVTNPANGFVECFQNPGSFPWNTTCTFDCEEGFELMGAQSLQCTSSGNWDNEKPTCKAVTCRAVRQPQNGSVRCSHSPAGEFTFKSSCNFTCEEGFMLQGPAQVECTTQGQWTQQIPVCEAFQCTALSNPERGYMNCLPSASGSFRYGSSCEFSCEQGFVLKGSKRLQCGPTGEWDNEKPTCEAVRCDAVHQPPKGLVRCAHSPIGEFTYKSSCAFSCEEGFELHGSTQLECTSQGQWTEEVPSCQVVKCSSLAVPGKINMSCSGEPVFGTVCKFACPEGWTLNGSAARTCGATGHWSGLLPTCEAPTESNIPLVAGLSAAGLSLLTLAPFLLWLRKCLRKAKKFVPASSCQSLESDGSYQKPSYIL
Tumor necrosis factor (Homo sapiens), sequence (P01375 whole entry, looked up): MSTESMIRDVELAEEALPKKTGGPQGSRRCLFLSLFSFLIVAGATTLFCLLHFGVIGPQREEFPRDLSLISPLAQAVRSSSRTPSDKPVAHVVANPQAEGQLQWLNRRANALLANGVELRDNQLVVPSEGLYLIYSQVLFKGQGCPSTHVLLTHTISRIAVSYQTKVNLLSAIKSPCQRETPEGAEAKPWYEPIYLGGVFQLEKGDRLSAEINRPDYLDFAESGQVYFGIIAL

The AC50 is the concentration giving half of the maximal activity seen. Consider `CCSC(C)CC1CC(=O)C(C(CC)=NOC/C=C/Cl)=C(O)C1` (centres undefined), for which the outcome in assay [1] was “inactive”; in [2], “inactive”; in [3], “inactive”; with CD40, CD40 (gene 958) [4] it was “inactive”; in assay [5], “inactive”; in [7], “inactive”. The result in assay [8], in assay [9], in assay [10], in assay [11], in assay [12] and in [13] was inactive. In addition, the outcome in assay [14] is “inactive”; with CD38, CD38 (gene 952) it was “inactive”; with CD40, CD40 (gene 958) [15], “inactive”; in the assay with CD69, CD69 (gene 969), “inactive”; in [16], “inactive”; in assay [17], “inactive”. Moreover, the result in assay [18] was inactive. The AC50 in assay [6] is 90.3 nM (active).
For the compound `O=c1[nH]c(=O)[nH]c(=O)[nH]1`, the outcome in assay [1] is “inactive”; in assay [2], “inactive”; in [3], “inactive”; with CD40, CD40 (gene 958) [4], “inactive”; in assay [5], “inactive”; in [6], “inactive”. Further, the outcome in assay [7], in assay [8], in assay [9], in assay [10], in assay [11] and in assay [12] was inactive. For the same compound, the outcome in assay [13] is “inactive”; in [14], “inactive”; in the assay with CD38, CD38 (gene 952) it was “inactive”; in the assay with CD40, CD40 (gene 958) [15], “inactive”; with CD69, CD69 (gene 969), “inactive”; in [16] it was “inactive”. Also, the outcome in [17] and in assay [18] was inactive.
`CC(C)(OO)c1ccccc1`: the outcome is “inactive” in assay [1]; “inactive” in assay [2]; “inactive” in assay [3]; “inactive” with CD40, CD40 (gene 958) [4]; “inactive” in assay [5]; “inactive” in assay [6]. In addition, the outcome in [7], in assay [8], in assay [9], in assay [10], in [11] and in [12] was inactive. Besides, the outcome in [13] was “inactive”; in assay [14] it was “inactive”; with CD38, CD38 (gene 952), “inactive”; in the assay with CD40, CD40 (gene 958) [15] it was “inactive”; with CD69, CD69 (gene 969) it was “inactive”; in assay [16] it was “inactive”. The outcome in assay [18] was inactive.
